Source: PubChem BioAssay
Activity calls are given as the source filed them.

Columns and labels:
[1] = compound effects on differentiated 3T3-L1 adipocyte viability – cell-based, 3T3-L1 adipocytes, calcein-AM fluorescence, 48 h, basal, profiling panel (AID 1163); details: 3T3-L1 adipocytes viability, higher = more signal
[2] = compound effects on hepatocellular carcinoma cell viability – HepG2, calcein-AM fluorescence, 48 h, basal, profiling panel (AID 1164); details: higher = more signal
[3] = compound effects on multiple myeloma cell viability – MM1S, calcein-AM fluorescence, 48 h, basal, profiling panel (AID 1165); details: higher = more signal;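 note: viability of MM1S multiple myeloma cells under basal unstimulated conditions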
[4] = calcein-AM signal in unstimulated myeloma cells – cell-based, calcein-AM fluorescence, 48 h, PK04 Diversity Set, profiling panel (AID 1166); details: RPMI8226 myeloma viability, higher = more signal;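 note: cells grown under basal conditions without added stimulus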
[5] = JC-1 mitochondrial signal, unstimulated HepG2 cells – cell-based, JC-1 fluorescence, 24 h, 100 nL compound, profiling panel (AID 1167); details: HepG2 mitochondrial potential, higher = more signal
[6] = JC-1 mitochondrial signal, unstimulated adipocytes – cell-based, JC-1 fluorescence, 3T3-L1 adipocytes, 24 h, 100 nL compound, profiling panel (AID 1168); details: JC-1 mitochondrial fluorescence, higher = more signal, called active from +8 up or from −8 down
[7] = JC-1 mitochondrial signal, unstimulated myeloma cells – cell-based, JC-1 fluorescence, RPMI8226, 24 h, 100 nL compound, profiling panel (AID 1169); details: JC-1 mitochondrial potential fluorescence, higher = more signal
[8] = JC-1 mitochondrial signal, unstimulated MM1S myeloma – cell-based, JC-1 fluorescence, 24 h, 100 nL compound, profiling panel (AID 1170); details: MM1S mitochondrial potential, higher = more signal
[9] = resazurin metabolic signal in A549 cells – cell-based, resazurin fluorescence, 24 h, PK04 Diversity Set, profiling panel (AID 1171); details: A549 viability, higher = more signal, called active from +8 up or from −8 down
[10] = resazurin metabolic signal in HepG2 cells – cell-based, resazurin fluorescence, 24 h, PK04 Diversity Set, profiling panel (AID 1172); details: HepG2 viability, higher = more signal
[11] = budding yeast growth changes without added modifier – OD600, strain BY4716, 24 h, basal condition, primary screen (AID 1173); details: S. cerevisiae BY4716 growth, OD600, 24 h; higher = more signal, called active from +8 up or from −8 down
[12] = viability profiling in MM1S myeloma cells – cell-based, resazurin fluorescence, basal, 24 h, PK04 Diversity Set, profiling panel (AID 1174); details: higher = more signal, called active from +8 up or from −8 down
[13] = molecular target: Dihydroorotate dehydrogenase (quinone), mitochondrial (Plasmodium falciparum (isolate 3D7)) (UniProt Q08210); experiment: inhibition of P. falciparum DHODH – biochemical, C-terminal His tag, absorbance 600 nm, primary screen (AID 1175); details: PfDHODH enzyme, DCIP absorbance 600 nm; higher = more signal, called active from +8 up or from −8 down;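 note: recombinant parasite enzyme with a five histidine tag at its C terminus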
[14] = growth modulation of vineyard yeast isolate – strain RM11-1a, OD600, basal, 24 h, primary screen (AID 1177);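 note: cultures grown under basal conditions with no added stressor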; details: S. cerevisiae RM11-1a growth, OD600, 24 h; higher = more signal, called active from +8 up or from −8 down
[15] = growth of efflux-deficient E. coli DRC39 – strain DRC39, OD650, 24 h, E. coli filamentation inducers, primary screen (AID 1178);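 note: growth measured as culture turbidity by optical density at 650 nm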; details: E. coli DRC39 acrAB, higher = more signal, called active from +8 up or from −8 down
[16] = growth of efflux-deficient E. coli DRC39 – strain DRC39, OD650, 48 h, E. coli filamentation inducers, primary screen (AID 1179);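 note: screen aims at cell division blockers that make cells filament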; details: E. coli DRC39 delta-acrAB growth, higher = more signal, called active from +8 up or from −8 down
[17] = viability profiling in RPMI8226 myeloma cells – cell-based, resazurin fluorescence, basal, 24 h, PK04 Diversity Set, profiling panel (AID 1180); details: higher = more signal;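 note: RPMI8826 multiple myeloma cell line at 5000 cells per well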
[18] = molecular target: E3 ubiquitin-protein ligase XIAP (Homo sapiens) (UniProt P98170); experiment: small molecules binding XIAP protein – biophysical, small-molecule microarray, fluorescence 635 nm, primary screen (AID 1181); details: higher = more signal;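 note: score merges 667 nm emission and signal to noise over triplicate slides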
[19] = test system: XIP peptide (Xip251-270) binding; experiment: XIP fragment 251-270 binding compounds – biochemical, small-molecule microarray, fluorescence 635/667 nm, 0.1 µg/mL protein, primary screen (AID 1182); details: fluorescent protein binding, 635 nm, higher = more signal, called active from +8 up or from −8 down
XIP peptide (Xip251-270) = experiment: compounds binding XIP fragment 251-270 – biochemical, small-molecule microarray, fluorescence 635/667 nm, 0.5 µg/mL protein, primary screen (AID 1183); details: fluorescence 635 nm, higher = more signal

Dihydroorotate dehydrogenase (quinone), mitochondrial (Plasmodium falciparum (isolate 3D7)), sequence (Q08210 whole entry, looked up): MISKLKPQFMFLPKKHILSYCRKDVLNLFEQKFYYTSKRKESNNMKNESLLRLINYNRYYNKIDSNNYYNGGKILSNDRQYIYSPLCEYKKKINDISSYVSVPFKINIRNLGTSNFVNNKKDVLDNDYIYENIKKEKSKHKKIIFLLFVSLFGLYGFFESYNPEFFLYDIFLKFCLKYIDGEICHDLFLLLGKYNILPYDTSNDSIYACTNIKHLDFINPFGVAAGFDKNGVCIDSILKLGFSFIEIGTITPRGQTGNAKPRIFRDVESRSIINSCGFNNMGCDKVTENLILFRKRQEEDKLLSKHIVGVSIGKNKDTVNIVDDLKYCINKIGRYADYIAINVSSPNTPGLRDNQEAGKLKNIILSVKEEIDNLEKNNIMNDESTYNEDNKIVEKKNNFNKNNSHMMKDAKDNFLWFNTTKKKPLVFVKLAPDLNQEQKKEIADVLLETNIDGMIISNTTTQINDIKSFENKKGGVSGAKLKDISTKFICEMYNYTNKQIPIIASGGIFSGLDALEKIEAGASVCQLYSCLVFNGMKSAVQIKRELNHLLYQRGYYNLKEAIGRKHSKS
E3 ubiquitin-protein ligase XIAP (Homo sapiens), sequence (P98170 whole entry, looked up, the tested form may be a part): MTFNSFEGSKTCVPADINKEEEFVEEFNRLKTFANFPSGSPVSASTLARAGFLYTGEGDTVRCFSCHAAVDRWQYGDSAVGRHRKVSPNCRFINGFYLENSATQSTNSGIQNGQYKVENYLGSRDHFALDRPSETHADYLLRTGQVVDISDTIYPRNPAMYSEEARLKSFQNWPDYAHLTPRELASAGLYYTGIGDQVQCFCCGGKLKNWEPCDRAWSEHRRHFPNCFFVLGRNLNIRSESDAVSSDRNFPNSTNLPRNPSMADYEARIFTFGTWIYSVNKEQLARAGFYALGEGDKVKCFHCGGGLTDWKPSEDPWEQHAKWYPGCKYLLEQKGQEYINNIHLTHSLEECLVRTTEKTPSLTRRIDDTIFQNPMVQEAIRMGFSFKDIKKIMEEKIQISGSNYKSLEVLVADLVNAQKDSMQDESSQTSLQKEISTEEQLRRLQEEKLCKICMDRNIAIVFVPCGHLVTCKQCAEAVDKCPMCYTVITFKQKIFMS

Compound	z-score [1]	z-score [2]	z-score [3]	z-score [4]	z-score [5]	z-score [6]	z-score [7]	z-score [8]	z-score [9]	z-score [10]	z-score [11]	z-score [12]	composite z-score [13]	z-score [14]	z-score [15]	z-score [16]	z-score [17]	composite z-score [18]	composite z-score [19]	composite z-score (XIP peptide (Xip251-270))
C=CCC(OC(C)=O)[C@@H]1[C@@H](N(Cc2ccc(-c3ccccc3)cc2)C(=O)c2ccc(-c3ccccc3)cc2)c2cc(OCCCO)ccc2N1C(=O)c1ccc(-c2ccccc2)cc1 (stereo not given in full)	0.948	0.623	0.787	0.18	2.74	0.111 (inactive)	-0.176	-0.0803	1.4 (inactive)	1.46	-0.435 (inactive)	1.4 (inactive)	0.169 (inactive)	-0.738 (inactive)	1.34 (inactive)	0.995 (inactive)	0.899	-0.0102	-0.959 (inactive)	-0.58
CCN(CC)c1ccc(N2CC=CC34O[C@@H]5C=CCOC(=O)[C@@H]5[C@H]3C(=O)N(C(CO)C(C)C)[C@@H]4C2=O)cc1 (stereo not given in full)	0.471	0.121	-0.413	-0.201	0.296	0.688 (inactive)	1.08	0.728	0.461 (inactive)	0.492	0.0588 (inactive)	0.913 (inactive)	0.764 (inactive)	1.24 (inactive)	1.21 (inactive)	1.09 (inactive)	0.687	0.0139	-0.0795 (inactive)	-0.51
[N-]=[N+]=NCc1ccccc1C[C@]1(C(=O)NCc2ccccc2)N=C(c2ccc(OCCCO)cc2)O[C@H]1c1ccccc1	0.457	-2.82	-2.07	-2.78	0.671	0.371 (inactive)	-0.819	-1.6	0.225 (inactive)	0.643	2.86 (inactive)	-0.295 (inactive)	2.37 (inactive)	4.01 (inactive)	3.49 (inactive)	1.24 (inactive)	-0.29	0.191	0.279 (inactive)	-0.172
CCCC[C@@H](O)C1=C(C)C[C@H]2C(=O)N(C)C(=O)[C@H]2[C@H]1CO	-0.552	0.257	0.0991	-0.0268	1.2	1.01 (inactive)	-0.363	0.613	0.199 (inactive)	0.648	-3.48 (inactive)	0.987 (inactive)	0.312 (inactive)	-1.09 (inactive)	2.71 (inactive)	1.75 (inactive)	1.03	0.0769	0.627 (inactive)	0.586
CC(C)(C)OC(=O)CC[C@@]1(C(=O)NCc2ccccc2)N=C(c2ccc(OCCCO)cc2)O[C@@H]1c1ccccc1CN=[N+]=[N-]	2.98	-0.399	0.507	-1.04	2.13	0.179 (inactive)	-1.12	0.236	0.392 (inactive)	-0.169	-0.986 (inactive)	0.725 (inactive)	-0.182 (inactive)	-0.496 (inactive)	2.1 (inactive)	0.824 (inactive)	0.394	-0.227	1.42 (inactive)	0.733
COCCCNC(=O)[C@@]1(CCS(=O)(=O)c2ccccc2)N=C(c2ccc(OCCCO)cc2)O[C@H]1c1ccccc1CN=[N+]=[N-]	2.66	-0.0301	0.872	-0.532	1.02	0.164 (inactive)	-0.866	0.175	0.0658 (inactive)	-0.404	-0.938 (inactive)	1.21 (inactive)	-1.02 (inactive)	-1.49 (inactive)	1.4 (inactive)	0.502 (inactive)	0.846	0.0871	0.901 (inactive)	0.67
C=CC[C@]1(C(=O)N2CCCCC2)COC(c2ccc(OCCCO)cc2)=N1	1.98	-2.29	-3.6	-2.3	-0.223	0.322 (inactive)	-0.749	-0.435	-0.585 (inactive)	1.55	-6.59 (inactive)	-0.863 (inactive)	-0.0606 (inactive)	0.474 (inactive)	2.98 (inactive)	0.693 (inactive)	0.909	-0.17	0.502 (inactive)	0.54
CC(CO)N1C(=O)[C@@H]2C3C(=O)OCCC/C=C\[C@H]3OC23C=CCN(Cc2ccccc2)C(=O)[C@@H]13 (stereo not given in full)	-0.154	0.547	2.05	-0.172	0.797	1.86 (inactive)	-0.0742	0.322	0.754 (inactive)	0.918	-0.703 (inactive)	0.462 (inactive)	-0.761 (inactive)	-0.985 (inactive)	1.6 (inactive)	1.97 (inactive)	0.526	-0.0333	-0.554 (inactive)	-0.736
CC(C)C(=C=CC[C@@H](O)c1ccc(CO)o1)CCO	-0.266	0.719	0.288	0.889	0.919	0.556 (inactive)	0.304	0.501	1.37 (inactive)	1.32	-1.13 (inactive)	1.07 (inactive)	-0.669 (inactive)	-0.332 (inactive)	2.09 (inactive)	1.39 (inactive)	1.18	-0.0036	0.676 (inactive)	-0.514
